Data reported in PubChem BioAssay (NCATS).
Records with an inconclusive call do not appear. Activity calls are given as the source filed them. The call rests on the fitted dose curve; in most records, active means well fitted cell-killing curve with a large enough effect; inconclusive means small, poorly fitted or top-dose-only effect; inactive means flat fitted curve, though single readings scatter.

Legend:
[1] = Cell Viability - LYMP2-006 (AID 978);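 further: cells exposed to compound for 24 hours; nearly all actives have a fitted effect of over 60% in size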
How it was run: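 Cells are seeded at 2500 per well and rested 5 hr at 37 C. Compounds are added across a concentration series for 24 hr at 37 C, after which ATP is quantified by luciferase luminescence.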

[2] = Cell Viability - LYMP2-021 (AID 974);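 further: compound exposure lasts 24 hours at 37 °C; nearly all actives have a fitted effect of over 55% in size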
How it was run: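 Concentration-response cytotoxicity in a human lymphoblastoid line: 24 hr treatment at 37 C in complete culture medium, tetraoctylammonium bromide as positive control, luminescent ATP quantitation as viability measure.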

[3] = Cell Viability - LYMP2-023 (AID 975);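 further: cells exposed to compound for 24 hours at 37 °C; nearly all actives have a fitted effect of over 55% in size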
How it was run: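 Concentration-dependent drop in intracellular ATP measures acute cytotoxicity in a human lymphoblastoid line treated for 24 hours in complete culture medium. AC50 values are taken from Hill-equation fits of qHTS data.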

[4] = Cell Viability - LYMP2-025 (AID 976)
How it was run: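 In qHTS format, LYMP2-025 lymphoblastoid cells in complete culture medium received compound for 24 hr; ATP-based CellTiter-Glo signal gave viability, with AC50 derived by Hill equation.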

[5] = Cell Viability - LYMP2-002 (AID 977)
How it was run: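 Luminescent ATP readout (CellTiter-Glo, 30 min room temperature) after 24 h compound exposure at 37 C of a human lymphoblastoid line, 2500 cells/well. AC50 values derived by standard Hill fitting of qHTS concentration-response data.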

[6] = Cell Viability - LYMP2-007 (AID 979);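 further: cells exposed to compound for 24 h before reading; nearly all actives have a fitted effect of over 60% in size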
How it was run: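 Acute toxicity is scored as a concentration-dependent fall in intracellular ATP in human lymphoblastoid cells treated 24 hr at 37 C, measured by luciferase luminescence; Hill-equation modelling yields AC50.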

[7] = Cell Viability - LYMP2-008 (AID 980); further: nearly all actives have a fitted effect of over 60% in size
How it was run: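 Acute cytotoxicity is scored as concentration-dependent loss of cellular ATP in a human lymphoblastoid line after 24 hr treatment at 37 C. ATP is quantified by luciferase luminescence.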

[8] = Cell Viability - LYMP2-012 (AID 982);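 further: cellular ATP by luciferase luminescence where a drop means cytotoxicity; cells exposed to compound for one day before reading; nearly all actives have a fitted effect of over 55% in size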
[9] = Cell Viability - LYMP2-014 (AID 983); further: nearly all actives have a fitted effect of over 50% in size
How it was run: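 Decrease in intracellular ATP after 24 hr treatment at 37 C, measured by luciferase luminescence, indicated cytotoxicity. Concentration-response data were fitted with the standard Hill equation to give AC50.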

[10] = Cell Viability - LYMP2-010 (AID 981);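 further: cells exposed to compound for 24 hours at 37 °C; nearly all actives have a fitted effect of over 55% in size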
How it was run: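 Acute toxicity is scored as a concentration-dependent loss of cellular ATP in human lymphoblastoid cells after 24 hr compound exposure in complete medium. Tetraoctylammonium bromide is the positive control.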

Measured: Potency
Potency means the concentration at half of the fitted maximal effect.

CC(=O)[C@H]1CC[C@H]2[C@@H]3CCC4=CC(=O)CC[C@]4(C)[C@H]3CC[C@]12C
inactive: [1]

CC[C@H](C)C(=O)O[C@H]1C[C@@H](C)C=C2C=C[C@H](C)[C@H](CC[C@@H]3C[C@@H](O)CC(=O)O3)[C@H]21
not listed: [1] | [10]
inactive: all other assays above

NC(N)=NC(N)=NCCc1ccccc1
inactive: all assays above

O=C(O)c1cc(=O)[nH]c(=O)[nH]1
inactive: all assays above

O=C(N[C@H](CO)[C@H](O)c1ccc([N+](=O)[O-])cc1)C(Cl)Cl
inactive: all assays above

N=C(N)c1ccc(OCCCCCOc2ccc(C(=N)N)cc2)cc1
active: [6] 39800 nM | [10] 39800 nM
inactive: [3] | [4]

Cc1cc(NS(=O)(=O)c2ccc(N)cc2)no1
inactive: all assays above

CC1=NN(c2ccccc2)C(=O)C1
inactive: all assays above

COc1ccc2cc3[n+](cc2c1OC)CCc1cc2c(cc1-3)OCO2
inactive: [3] | [4] | [5]

CCc1cc(C(N)=S)ccn1
inactive: all assays above

CN(C)c1ccc(C(=C2C=CC(=[N+](C)C)C=C2)c2ccc(N(C)C)cc2)cc1
active: [2] 2510 nM | [3] 3160 nM | [4] 6310 nM | [5] 2510 nM | [1] 3160 nM | [6] 2510 nM | [7] 2000 nM | [10] 1260 nM | [8] 1000 nM | [9] 2000 nM

Cc1nnc(NS(=O)(=O)c2ccc(N)cc2)s1
inactive: all assays above

C[C@]12C=CC(=O)C=C1CC[C@@H]1[C@@H]2C(=O)C[C@@]2(C)[C@H]1CC[C@]2(O)C(=O)CO
inactive: all assays above

Cc1noc(NS(=O)(=O)c2ccc(N)cc2)c1C
inactive: all assays above

Cc1ccnc2c1NC(=O)c1cccnc1N2C1CC1
inactive: all assays above

NNC(=O)c1ccncc1
inactive: all assays above

Cc1ncc([N+](=O)[O-])n1CCO
inactive: all assays above
